# Assay results published in PubChem BioAssay AID1259245 (Vanderbilt High Throughput Screening Facility, 2017).
# Hit rate of the full screen: of about 40,000 compounds, about 1,400 (3.5%) were called active. The sample holds actives, similar compounds and a random draw of the others, so the mix is not that of the screen.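 The calls were made as follows: active = any of four per-well response measures lying three or more SD from its plate-wide compound average, in either direction; inactive = the rest, inconclusive results apart.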
# Biological target: Voltage-dependent calcium channel gamma-2 subunit (Mus musculus) + Glutamate receptor 2 (Rattus norvegicus) (UniProt O88602+P19491)
# Sequence (O88602 whole entry, looked up): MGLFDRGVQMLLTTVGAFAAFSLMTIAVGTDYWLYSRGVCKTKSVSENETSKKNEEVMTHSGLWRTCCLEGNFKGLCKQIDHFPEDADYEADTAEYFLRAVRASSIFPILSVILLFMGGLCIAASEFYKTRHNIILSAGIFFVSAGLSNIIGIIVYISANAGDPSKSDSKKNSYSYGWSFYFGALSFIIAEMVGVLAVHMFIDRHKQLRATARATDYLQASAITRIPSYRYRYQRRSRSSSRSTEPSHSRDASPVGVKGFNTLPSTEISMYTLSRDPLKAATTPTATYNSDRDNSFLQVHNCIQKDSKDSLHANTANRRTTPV
# Sequence (P19491 whole entry, looked up): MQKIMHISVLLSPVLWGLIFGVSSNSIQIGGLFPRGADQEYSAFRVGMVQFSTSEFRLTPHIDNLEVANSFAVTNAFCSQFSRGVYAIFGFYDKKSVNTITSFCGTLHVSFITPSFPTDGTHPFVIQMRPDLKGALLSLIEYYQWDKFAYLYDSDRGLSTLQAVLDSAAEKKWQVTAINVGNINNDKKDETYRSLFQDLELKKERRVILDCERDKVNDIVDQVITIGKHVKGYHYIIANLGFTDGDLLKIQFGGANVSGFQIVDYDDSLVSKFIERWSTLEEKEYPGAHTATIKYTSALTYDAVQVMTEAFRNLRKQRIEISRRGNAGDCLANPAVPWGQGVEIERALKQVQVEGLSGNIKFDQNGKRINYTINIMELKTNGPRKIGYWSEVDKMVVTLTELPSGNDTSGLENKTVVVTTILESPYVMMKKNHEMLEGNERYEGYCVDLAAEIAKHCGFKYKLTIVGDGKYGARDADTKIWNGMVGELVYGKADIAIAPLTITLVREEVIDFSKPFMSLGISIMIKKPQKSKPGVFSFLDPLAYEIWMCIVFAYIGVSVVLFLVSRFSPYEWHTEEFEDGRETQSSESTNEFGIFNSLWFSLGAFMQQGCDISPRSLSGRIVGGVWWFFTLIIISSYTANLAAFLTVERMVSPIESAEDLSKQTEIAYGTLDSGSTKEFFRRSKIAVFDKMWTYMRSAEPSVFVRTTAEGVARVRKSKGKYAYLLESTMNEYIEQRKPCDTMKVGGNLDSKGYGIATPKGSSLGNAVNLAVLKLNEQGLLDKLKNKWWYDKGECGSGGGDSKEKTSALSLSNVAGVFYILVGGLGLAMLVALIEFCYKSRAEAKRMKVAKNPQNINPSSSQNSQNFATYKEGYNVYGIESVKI
# Assay: AMPAR-TARP gamma-2 complex positive or negative modulation – cell-based, membrane potential dye, primary screen (AID 1259245)
# Conditions: HEK293 GluA2+stargazin, membrane potential dye (FDSS), glutamate EC50, at 30 µM, hits were called plate by plate, in both directions; compound max-min signal: compound-alone response (agonism); glutamate slope, % of max: measured here: glutamate response slope, % max
Compound,compound max-min signal,"glutamate response, % of max","glutamate slope, % of max [%]"
COC(=O)c1c(NC(=O)CC2NCCNC2=O)sc(C)c1C (stereo not drawn),0.0942,53% (active),55.8
Cc1ccc([N+](=O)[O-])cc1NC(=O)C(=O)NCC(c1cccs1)N(C)C (stereo not drawn),0.155,57.6% (inactive),83.7
COc1ccc2cc(CNc3ccccc3)c(=O)n(CC(=O)Nc3ccccc3OC)c2c1,0.0876,-1.71% (active),4.4
Cc1ccc(C(=O)CSc2nccn(-c3ccc(Cl)cc3)c2=O)c(C)c1,0.0972,25.5% (inactive),43.4
Cn1nc(NC(=O)c2ccc3c(c2)OCO3)c2c1NC(=O)CC2c1cccs1 (stereo not drawn),0.101,34.8% (inactive),53.9
CCN1CC(c2nc3ccccc3n2Cc2ccccc2F)CC1=O (stereo not drawn),0.0186,31.3% (inactive),50
Cc1cc(C)c2c(n1)sc1c(=O)n(CC(=O)Nc3ccccc3Br)cnc12,0.125,47% (inactive),70.2
CCN1C(SCC(=O)Nc2cccc(Cl)c2)=NS(=O)(=O)c2ccccc21,0.0878,38% (inactive),62
CC(=O)c1ccc(NC(=O)CSc2ccc(NC(=O)c3ccco3)nn2)cc1,0.0373,24.5% (active),47
COC(=O)c1ccc(NC(=O)CSc2nc(-c3ccccc3)c(N)s2)cc1,0.12,38.3% (inactive),63
Cc1cc(S(=O)(=O)NCC2(O)CCCC2)ccc1F,0.0902,36% (inactive),60.8
CCc1ccccc1NC(=O)NCCOc1ccc2nnc(-c3cccc(F)c3)n2n1,0.131,41.1% (active),52.3
CCCN(CCC)S(=O)(=O)c1cc([N+](=O)[O-])ccc1C,0.0514,71% (active),88.7
COc1ccc(CCNC(=O)Nc2c[nH]c3ccccc23)cc1,0.127,40.6% (inactive),64.1
COc1cc2nc(NC(=O)c3cc(C)no3)sc2cc1OC,0.204,26.9% (inactive),48.6
O=C(CCn1ccc(=O)[nH]c1=O)N1CCN(c2ccc(-c3ccccn3)nn2)CC1,0.117,16.7% (inactive),21.1
COc1ccc(Cl)cc1NC(=O)CC1C(=O)NCCN1C(=S)Nc1ccccc1 (stereo not drawn),0.205,26.6% (active),35.6
Cc1cc(C)cc(-n2c(SCC#N)nc3cc(C(=O)NC4CCCC4)ccc3c2=O)c1,0.127,50.2% (inactive),72.1
O=[N+]([O-])c1cccc(CSc2nnc(-c3ccncc3)o2)c1,0.0611,20.8% (inactive),47.1
COc1ccc(NC(=O)CCc2sc(C)nc2-c2cccs2)cc1OC,0.123,37.8% (inactive),60.9
COc1ccccc1CCNC(=O)C(=O)Nc1cc([N+](=O)[O-])ccc1C,0.125,47.7% (inactive),62.3
O=S(=O)(c1ccccc1)N1CCN(Cc2nnnn2-c2ccc(F)cc2)CC1,0.0497,29.1% (inactive),63.3
CCSc1nnc(-c2ccc(C)cc2)n1-c1ccccc1,0.0317,0.366% (inactive),-1.02
COc1ccc(NC(=O)C(=O)NCC2CCN(C)CC2)c(OC)c1,0.0817,43.1% (inactive),70.1
CCC(C)c1ccccc1OCC(O)CN (stereo not drawn),0.0631,21.1% (inactive),39.8
Cc1cc(C)c2c(n1)nn1c(NCC(C)C)cc(C)nc21,0.313,35.7% (active),52.5

Compound,compound max-min signal,"glutamate response, % of max","glutamate slope, % of max [%]"
CC(O)(CNC(=O)NCc1ccc(F)cc1)c1ccc(-c2ccccc2)cc1 (stereo not drawn),0.113,15.8% (inactive),57.2
Cc1ccccc1NC(=O)NC1(c2nc(-c3ccsc3)no2)CCCCC1,0.081,34.5% (inactive),56
CN(C)S(=O)(=O)c1ccc(C(=O)Nc2ccc3c(c2)N(C(=O)c2ccco2)CC3)cc1,0.176,45.9% (inactive),62.8
CCc1ccc(S(=O)(=O)N2CCN(c3ccc(Nc4cccc(C)n4)nn3)CC2)cc1,0.366,22.6% (active),37.7
COc1cc(C)c(C)cc1S(=O)(=O)NCC(O)c1ccc(C(F)(F)F)cc1 (stereo not drawn),0.216,20.5% (active),36
O=C(CCCS(=O)(=O)c1ccc(F)cc1)Nc1cccc2c1C(=O)NC2=O,0.0985,41.1% (inactive),66.5
COc1cccc(CNC(=O)C(=O)Nc2cc([N+](=O)[O-])ccc2C)c1,0.135,41.7% (inactive),61.5
COc1ccc(Cl)cc1NC(=O)NCC#CCN1CCc2ccccc2C1,0.108,30.6% (inactive),53.9
COc1ccc(S(=O)(=O)NCC(c2cccn2C)N2CCOCC2)cc1OC (stereo not drawn),0.0786,34.5% (inactive),60.4
CCCCN1CC(c2nc3ccccc3n2Cc2cc(C)ccc2C)CC1=O (stereo not drawn),0.12,83.9% (active),94.4
O=S(=O)(NCC(O)c1ccsc1)c1cccs1 (stereo not drawn),0.105,47.4% (inactive),63.3
O=S(=O)(c1ccc2c(c1)CCCC2)N1CCN(c2ccc3nncn3n2)CC1,0.0592,23.2% (inactive),46.1
CCCn1c(N2CCC(C(N)=O)CC2)nc2c1c(=O)n(C)c(=O)n2C,0.0828,24.8% (inactive),45.3
CCn1ccnc1N1CCN(C(=O)c2ccccc2Cl)CC1,0.0774,50% (inactive),67.4
COC(=O)c1ccc2c(=O)n(Cc3ccc(C(=O)N4CCCCCC4)cc3)c(=S)[nH]c2c1,0.108,50.5% (inactive),81
COc1ccccc1OCC(=O)Nc1cc(C(=O)N2CCOCC2)cn(C)c1=O,0.134,36.2% (inactive),63
Cc1cc(C)c(NC(=O)CN2CCN(c3nccn3-c3ccccc3F)CC2)c(C)c1,0.0429,8.38% (inactive),22.6
COc1ccc(C(=O)NCCOc2ccc(-c3ccc(F)cc3)nn2)c(OC)c1,0.0424,40.3% (inactive),60.6
COCCNC(=O)C(=O)Nc1cc(N2CCCS2(=O)=O)ccc1OC,0.105,22.8% (inactive),46.1
COc1ccc2nc(N(CCN3CCOCC3)C(=O)c3cc4cc([N+](=O)[O-])ccc4s3)sc2c1,0.0573,31% (inactive),45.5
CC1CCN(C(=O)C(=O)Nc2c3c(nn2-c2ccc(F)cc2)CSC3)CC1,0.0271,24.1% (inactive),44.2
CCSc1ccccc1C(=O)NCC(O)(c1ccccc1)C1CC1 (stereo not drawn),0.0554,28.7% (active),57.8
CCOc1ccc2nc(NC(=O)c3ccc(S(=O)(=O)Nc4cccnc4)o3)sc2c1,0.179,32% (active),55.6
O=C(CCCc1ccccc1)N1CCN(c2ccc3nnc(-c4ccco4)n3n2)CC1,0.203,48.1% (inactive),68.2
CCN1CC(c2nc3ccccc3n2Cc2ccc(Cl)c(Cl)c2)CC1=O (stereo not drawn),0.144,41.2% (inactive),66.5
COc1ccc2sc(N(CC3CCCO3)C(=O)C3CCCC3)nc2c1 (stereo not drawn),0.117,20% (inactive),33.1

Compound,compound max-min signal,"glutamate response, % of max","glutamate slope, % of max [%]"
CSc1ccccc1C(=O)NCC(C)(O)C1CC1 (stereo not drawn),0.0943,38.3% (inactive),57.1
CCCc1ccc(C(=O)NCC(C)(O)COC)cc1 (stereo not drawn),0.117,37.6% (inactive),59.3
CCOc1ccccc1NC(=O)Cn1nc(-c2cc(C)c(C)cc2C)ccc1=O,0.0944,64% (inactive),97.5
Cc1nc2ccccc2c(=O)n1-c1cccc(NC(=O)CCC2CCCCC2)c1,0.0678,11% (inactive),28.2
Cn1cccc1C(CNS(=O)(=O)c1ccc(F)cc1)N1CCOCC1 (stereo not drawn),0.0736,28.1% (inactive),55.5
COc1cc(NS(=O)(=O)c2ccccc2F)ccc1N1CCCCC1=O,0.0504,15.5% (inactive),35.3
COc1cc2cc(CNc3ccc(C)cc3)c(=O)n(CC(=O)Nc3ccccc3F)c2cc1OC,0.116,25.6% (inactive),49.4
CC(O)(CNC(=O)/C=C/c1ccccc1)c1ccccc1 (stereo not drawn),0.0976,44.2% (inactive),61.2
O=C(Nc1c2c(nn1-c1ccc(F)cc1)CSC2)C(=O)N1CCCCCC1,0.071,32% (active),43.4
CC(C)c1cc(=O)n(CC(=O)Nc2ccc(S(=O)(=O)Nc3nccs3)cc2)cn1,0.0931,41.9% (inactive),61.5
Cc1cc([N+](=O)[O-])ccc1NC(=O)C(=O)NCc1ccncc1,0.158,47.7% (inactive),65.6
Cc1c(Cl)ccc2sc(N(Cc3ccccn3)C(=O)Cc3ccc(S(C)(=O)=O)cc3)nc12,0.0569,22.1% (inactive),54.5
Cn1nnc2c(N3CCN(C(=O)c4cc5ccccc5o4)CC3)ncnc21,0.0567,24.9% (inactive),41.7
CCOc1ccc(-c2cc(=O)n(CCCC(=O)Nc3cc(C)ns3)cn2)cc1,0.074,-0.752% (active),5.34
Cc1c(-c2ccccc2)c(=O)oc2c3c(ccc12)OCN(Cc1cccnc1)C3,0.117,15.5% (inactive),35
Cc1ccc2cc(CNc3ccccc3)c(=O)n(CC(=O)Nc3ccccc3C)c2c1,0.0993,29.6% (inactive),44.3
CC(C)Sc1ccc(C(=O)Nc2nc(-c3ccccn3)cs2)cc1,0.135,-1.73% (active),2.45
C=CCOC(=O)COc1ccc2c(c1)O/C(=C\c1cc(OC)ccc1OC)C2=O,0.106,58.4% (inactive),60.4
CCOC(=O)N1CCN(/C=C(\C#N)C(=O)Nc2ccccc2)CC1,0.158,47.6% (inactive),78
Cc1cc(S(=O)(=O)NCCn2nc(-c3ccc(F)cc3)ccc2=O)ccc1F,0.0676,28.5% (inactive),55.6
CCC(C(=O)Nc1cc(C)nn1-c1nc2c(cnn2-c2ccccc2)c(=O)[nH]1)c1ccccc1 (stereo not drawn),0.102,34.9% (inactive),55.6
O=C(Nc1onc2c1CCCC2)c1nc(-c2cnccn2)no1,0.128,29.1% (inactive),62.8
C=CCN1CC(c2nc3ccccc3n2Cc2cccc(Cl)c2)CC1=O (stereo not drawn),0.132,29.6% (active),36.6
COc1ccc(CC(=O)Nc2ccc3c(c2)N(S(=O)(=O)c2ccccc2)CCC3)cc1,0.0777,49% (inactive),74.3
